This note sets out measurements from ChEMBL document CHEMBL1961873, “Compounds: GSK PKIS; Assays: Nanosyn kinase panel” (2012).

The target of assay [1] is T1, Inhibitor of nuclear factor kappa-B kinase subunit epsilon (Homo sapiens) (UniProt Q14164).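 Further: reported values are averaged percent inhibition figures against human IKKε.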
T1 sequence (whole entry): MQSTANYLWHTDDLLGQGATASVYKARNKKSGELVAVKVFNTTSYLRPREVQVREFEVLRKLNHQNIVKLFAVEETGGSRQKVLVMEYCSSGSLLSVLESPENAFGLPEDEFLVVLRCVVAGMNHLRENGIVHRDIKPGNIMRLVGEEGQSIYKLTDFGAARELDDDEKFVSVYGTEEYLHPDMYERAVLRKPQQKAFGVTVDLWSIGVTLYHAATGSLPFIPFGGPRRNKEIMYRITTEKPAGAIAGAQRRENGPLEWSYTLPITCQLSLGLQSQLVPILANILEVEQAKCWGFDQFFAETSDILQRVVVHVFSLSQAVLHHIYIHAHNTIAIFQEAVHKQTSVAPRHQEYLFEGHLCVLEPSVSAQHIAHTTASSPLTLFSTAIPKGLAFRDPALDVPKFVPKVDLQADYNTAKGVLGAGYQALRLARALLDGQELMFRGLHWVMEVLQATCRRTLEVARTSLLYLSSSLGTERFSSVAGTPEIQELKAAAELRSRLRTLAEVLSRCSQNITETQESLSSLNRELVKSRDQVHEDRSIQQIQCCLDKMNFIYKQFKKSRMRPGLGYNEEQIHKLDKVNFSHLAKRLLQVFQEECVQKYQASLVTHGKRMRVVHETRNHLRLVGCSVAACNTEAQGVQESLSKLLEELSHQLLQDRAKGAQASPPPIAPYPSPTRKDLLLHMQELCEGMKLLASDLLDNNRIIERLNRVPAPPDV
To be noted: at 1 µM.

Assay [2] concerns the target T2, Serine/threonine-protein kinase Nek1 (Homo sapiens) (UniProt Q96PY6).
T2 sequence (whole entry): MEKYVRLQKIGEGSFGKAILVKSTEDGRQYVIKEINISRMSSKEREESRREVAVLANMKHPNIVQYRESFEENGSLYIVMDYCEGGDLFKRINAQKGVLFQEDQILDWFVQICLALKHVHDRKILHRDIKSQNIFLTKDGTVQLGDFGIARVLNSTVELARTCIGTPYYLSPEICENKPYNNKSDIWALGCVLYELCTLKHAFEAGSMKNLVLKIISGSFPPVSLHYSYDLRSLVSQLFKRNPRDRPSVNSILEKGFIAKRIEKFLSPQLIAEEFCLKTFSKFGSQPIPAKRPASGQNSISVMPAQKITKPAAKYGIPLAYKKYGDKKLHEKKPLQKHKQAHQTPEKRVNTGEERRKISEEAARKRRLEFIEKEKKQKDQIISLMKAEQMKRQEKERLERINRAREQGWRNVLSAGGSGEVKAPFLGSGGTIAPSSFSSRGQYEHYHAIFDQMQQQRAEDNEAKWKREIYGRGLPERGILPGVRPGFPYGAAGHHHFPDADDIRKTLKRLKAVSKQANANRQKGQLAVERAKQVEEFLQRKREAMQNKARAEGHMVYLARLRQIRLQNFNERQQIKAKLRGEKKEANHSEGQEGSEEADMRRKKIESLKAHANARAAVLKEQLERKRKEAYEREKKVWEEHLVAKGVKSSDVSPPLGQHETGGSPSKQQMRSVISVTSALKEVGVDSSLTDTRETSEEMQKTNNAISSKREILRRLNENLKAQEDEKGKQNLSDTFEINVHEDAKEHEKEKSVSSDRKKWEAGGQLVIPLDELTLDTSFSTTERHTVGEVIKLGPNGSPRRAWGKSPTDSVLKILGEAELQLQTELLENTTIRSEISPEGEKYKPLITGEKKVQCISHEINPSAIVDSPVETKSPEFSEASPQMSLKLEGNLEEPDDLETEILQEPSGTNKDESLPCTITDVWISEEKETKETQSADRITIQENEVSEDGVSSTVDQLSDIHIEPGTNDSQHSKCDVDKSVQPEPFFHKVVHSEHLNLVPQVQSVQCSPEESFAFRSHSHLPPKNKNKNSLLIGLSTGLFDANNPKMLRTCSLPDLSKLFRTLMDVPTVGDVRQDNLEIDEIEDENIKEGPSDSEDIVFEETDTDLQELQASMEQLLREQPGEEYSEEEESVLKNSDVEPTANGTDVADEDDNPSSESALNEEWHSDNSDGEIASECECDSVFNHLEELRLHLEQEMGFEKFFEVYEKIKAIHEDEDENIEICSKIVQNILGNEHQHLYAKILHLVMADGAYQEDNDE
The conditions noted are these: at 0.1 µM.

Assay [3] has as its target T2, Serine/threonine-protein kinase Nek1 (Homo sapiens). The conditions noted are these: at 1 µM.
Assay [4] addresses T3, Serine/threonine-protein kinase Nek2 (Homo sapiens) (UniProt P51955).
T3 sequence (whole entry): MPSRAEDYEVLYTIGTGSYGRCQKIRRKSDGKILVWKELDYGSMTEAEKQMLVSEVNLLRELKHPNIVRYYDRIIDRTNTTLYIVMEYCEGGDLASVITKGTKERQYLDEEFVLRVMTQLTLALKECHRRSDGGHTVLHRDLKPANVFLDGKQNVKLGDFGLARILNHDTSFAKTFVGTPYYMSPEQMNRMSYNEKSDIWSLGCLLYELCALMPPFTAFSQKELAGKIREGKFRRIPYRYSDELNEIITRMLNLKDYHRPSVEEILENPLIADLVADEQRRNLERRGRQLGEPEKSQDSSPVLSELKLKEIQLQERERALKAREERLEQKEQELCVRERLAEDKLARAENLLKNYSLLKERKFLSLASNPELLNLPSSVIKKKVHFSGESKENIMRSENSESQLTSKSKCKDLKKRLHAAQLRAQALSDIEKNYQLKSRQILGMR
The conditions noted are these: at 0.1 µM.

Assay [5] has as its target T3, Serine/threonine-protein kinase Nek2 (Homo sapiens). To be noted: at 1 µM.
The target of assay [6] is Serine/threonine-protein kinase Nek6 (Homo sapiens) (UniProt Q9HC98). To be noted: at 0.1 µM.
Chain of Serine/threonine-protein kinase Nek6 (Homo sapiens) (Q9HC98 whole entry): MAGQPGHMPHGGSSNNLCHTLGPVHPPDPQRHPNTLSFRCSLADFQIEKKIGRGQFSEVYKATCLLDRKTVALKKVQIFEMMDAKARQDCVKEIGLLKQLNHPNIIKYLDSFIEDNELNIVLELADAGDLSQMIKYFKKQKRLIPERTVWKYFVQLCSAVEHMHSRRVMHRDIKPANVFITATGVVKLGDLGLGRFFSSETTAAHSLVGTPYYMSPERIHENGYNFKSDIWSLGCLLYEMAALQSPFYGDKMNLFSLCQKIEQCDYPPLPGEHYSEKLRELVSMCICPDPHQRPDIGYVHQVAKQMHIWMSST
For assay [7] the target is unchanged. The conditions noted are these: at 1 µM.
For assay [8], the target named is Serine/threonine-protein kinase Nek7 (Homo sapiens) (UniProt Q8TDX7). The conditions noted are these: at 0.1 µM.
Chain of Serine/threonine-protein kinase Nek7 (Homo sapiens) (Q8TDX7 whole entry, looked up): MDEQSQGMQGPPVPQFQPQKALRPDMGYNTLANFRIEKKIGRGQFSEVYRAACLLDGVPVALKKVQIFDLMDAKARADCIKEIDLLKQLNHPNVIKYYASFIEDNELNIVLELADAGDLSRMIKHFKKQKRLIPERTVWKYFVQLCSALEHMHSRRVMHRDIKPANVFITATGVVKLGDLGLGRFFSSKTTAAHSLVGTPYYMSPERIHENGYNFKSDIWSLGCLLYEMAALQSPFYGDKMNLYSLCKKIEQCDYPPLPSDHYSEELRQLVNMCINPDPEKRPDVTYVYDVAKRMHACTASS
Assay [9] has the same target. The conditions noted are these: at 1 µM.
The target in assay [10] is T4, Serine/threonine-protein kinase Nek9 (Homo sapiens) (UniProt Q8TD19).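 Further: reported value is the mean percent inhibition of NEK9.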
T4 sequence (whole entry): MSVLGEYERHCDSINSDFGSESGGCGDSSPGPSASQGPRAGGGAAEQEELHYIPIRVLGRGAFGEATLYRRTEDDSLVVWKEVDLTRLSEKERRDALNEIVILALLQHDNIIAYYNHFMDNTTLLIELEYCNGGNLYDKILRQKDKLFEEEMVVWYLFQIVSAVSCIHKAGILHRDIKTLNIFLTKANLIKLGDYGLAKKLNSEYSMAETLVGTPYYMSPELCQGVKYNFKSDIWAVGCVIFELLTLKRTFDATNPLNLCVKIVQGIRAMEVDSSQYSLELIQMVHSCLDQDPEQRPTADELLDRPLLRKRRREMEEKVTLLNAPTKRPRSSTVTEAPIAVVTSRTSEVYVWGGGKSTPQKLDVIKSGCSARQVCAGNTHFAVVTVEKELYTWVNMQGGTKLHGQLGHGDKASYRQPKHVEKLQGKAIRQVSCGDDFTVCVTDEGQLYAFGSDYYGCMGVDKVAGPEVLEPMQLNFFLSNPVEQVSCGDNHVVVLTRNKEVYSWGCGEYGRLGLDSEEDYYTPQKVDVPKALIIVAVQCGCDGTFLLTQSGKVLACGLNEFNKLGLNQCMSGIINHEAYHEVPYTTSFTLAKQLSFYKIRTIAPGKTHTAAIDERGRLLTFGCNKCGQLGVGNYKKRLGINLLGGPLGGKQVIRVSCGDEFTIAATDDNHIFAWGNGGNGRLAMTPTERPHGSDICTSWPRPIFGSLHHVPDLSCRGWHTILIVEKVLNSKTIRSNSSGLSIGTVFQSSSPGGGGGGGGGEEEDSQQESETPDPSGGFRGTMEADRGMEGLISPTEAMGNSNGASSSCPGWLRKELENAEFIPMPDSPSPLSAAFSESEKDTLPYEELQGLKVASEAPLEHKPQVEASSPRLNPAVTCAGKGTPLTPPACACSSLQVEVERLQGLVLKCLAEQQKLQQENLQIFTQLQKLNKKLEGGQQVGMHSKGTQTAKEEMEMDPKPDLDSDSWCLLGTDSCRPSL
To be noted: at 0.1 µM.

As for `CN1CCC(n2cnc(-c3ccc(F)cc3)c2-c2ccnc(Nc3ccccc3)n2)CC1`, the inhibition in assay [1] came to 6.75%; in [2] it was 1.95%; in assay [3], 2.29%; in assay [4] it was 2.54%; in [5], 3.52%; in assay [6] it was 4.42%. Also, the inhibition in assay [7] came out at 3.58%; in [8] it was 2.94%; in assay [9], 2.65%; in [10], 5.58%.
Consider `CCn1c(-c2nonc2N)nc2cnc(Oc3cccc(NC(=O)c4ccc(N(C)C)cc4)c3)cc21`, for which the inhibition in assay [1] amounted to 14.1%; in assay [2], 1.17%; in assay [3] it was 4.28%; in assay [4] it was 2.85%; in assay [5] it was 1.24%; in assay [6], 0.89%. Also, the inhibition in assay [7] is 2.25%; in assay [8], 3.09%; in [9], 1.46%; in assay [10], 7.55%.
With `COc1cc2ncn(-c3cc(OCc4ccccc4C(F)(F)F)c(C(=O)N(C)C)s3)c2cc1OC`, the inhibition in assay [1] is 2.1%; in assay [2] it was 0.82%; in assay [3] it was 4.81%; in assay [4], 0.75%; in assay [5], 2.7%; in [6], 1.08%. In addition, the inhibition is -2.22% in [7], 2.1% in assay [8], 0.24% in assay [9] and 0.62% in assay [10].
With `Fc1ccc(-c2cc(-c3c[nH]nc3-c3ccccn3)ccn2)cc1`, the inhibition in [1] was determined as 7.34%; in assay [2] it was 2.81%; in assay [3], 0.44%; in [4], 4.38%; in assay [5] it was 3.61%; in assay [6] it was 4.06%. The inhibition in assay [7] was found to be 7.77%; in assay [8] it was 6.08%; in assay [9], 4.43%; in assay [10], 7.41%.
For `CC(C)(CO)CNC(=O)c1ccc2c(c1)/C(=N/Nc1ccc(S(N)(=O)=O)cc1)C(=O)N2`, the inhibition in assay [1] worked out at 59.7%; in [2] it was 0.37%; in assay [3], 1.29%; in assay [4] it was 0.26%; in assay [5] it was 0.85%; in assay [6], 1.63%. Besides, the inhibition in assay [7] was 0.2%; in [8], -1.3%; in assay [9] it was 2.36%; in assay [10] it was 2.95%.
With `Fc1ccc(-c2nn3ncccc3c2-c2ccnc(Nc3ccc4c(c3)OCCO4)n2)cc1`, the inhibition worked out at 7.06% in assay [1]; 2.45% in assay [2]; 1.02% in assay [3]; 5.03% in assay [4]; 4.48% in assay [5]; 0.64% in [6]. Moreover, the inhibition in [7] was 3.68%; in assay [8], 6.98%; in assay [9] it was 4.83%; in assay [10] it was 6.56%.
On to `Fc1cccc(COc2ccc(Nc3ncnc4sc(-c5ccco5)cc34)cc2Cl)c1`, for which the inhibition in assay [1] was 4.97%; in [2], 1.98%; in assay [3], 3.24%; in [4], 3.69%; in assay [5], 5.99%; in assay [6] it was 1.71%. The inhibition in assay [7] turned out to be 2.07%; in [8], 2.72%; in [9] it was 4.26%; in assay [10], 10.3%.
On to `O=S(=O)(CCNCc1ccc(-c2ccc3ncnc(Nc4ccc(OCc5cccc(F)c5)c(Cl)c4)c3c2)o1)c1ccccc1`, for which the inhibition was found to be 7.29% in assay [1]; 3.48% in assay [2]; 5.88% in assay [3]; 5.1% in assay [4]; 7.03% in [5]; 4.21% in assay [6]. Also, the inhibition in assay [7] was determined as 2.74%; in assay [8], 3.88%; in assay [9], 5.26%; in [10] it was 4.93%.

The inhibition is the drop in the measured response relative to a control, in per cent.
